D1 antag: human D1 dopamine receptor antagonism; P21728; HEK293 TREx D1 cells, calcium flux, dopamine EC80; hits give low values; activity change, negative = inhibition, % at 10 µM; hit rate 3.2% among 360,000; AID 504652; in the data active = activity change below about -30%; also: % is scaled to controls: 0 for no effect and ±100 for the full control effect
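Using tetracycline-induced force-coupled D1 Hek293 cells and a calcium dye, signals were followed for 180 s after compound, then for 180 s after EC80 dopamine, to detect inhibitors.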
D1 potentiator: enhances dopamine response at the human D1 receptor | AID 504651 | P21728 | potentiation, % at 10 µM | hit rate 0.036% among 360,000 | HEK293 TREx D1 cells, calcium flux, dopamine EC20 potentiation; in the data active = potentiation above about 30%; also: 0% is about no effect
D3 antag: D3 dopamine receptor (human) antagonism; hit rate 2.5% among 360,000; P35462; max response, negative = inhibition, %; D3R cells, DiscoveRx beta-arrestin luminescence, antagonist mode; hits give low values; AID 652054; in the data active = max response below about -50%; inconclusive = no clear call, values can overlap the other calls; also: % is scaled to controls: 0 for no effect and ±100 for the full control effect
Target sequence (P35462 whole entry, looked up): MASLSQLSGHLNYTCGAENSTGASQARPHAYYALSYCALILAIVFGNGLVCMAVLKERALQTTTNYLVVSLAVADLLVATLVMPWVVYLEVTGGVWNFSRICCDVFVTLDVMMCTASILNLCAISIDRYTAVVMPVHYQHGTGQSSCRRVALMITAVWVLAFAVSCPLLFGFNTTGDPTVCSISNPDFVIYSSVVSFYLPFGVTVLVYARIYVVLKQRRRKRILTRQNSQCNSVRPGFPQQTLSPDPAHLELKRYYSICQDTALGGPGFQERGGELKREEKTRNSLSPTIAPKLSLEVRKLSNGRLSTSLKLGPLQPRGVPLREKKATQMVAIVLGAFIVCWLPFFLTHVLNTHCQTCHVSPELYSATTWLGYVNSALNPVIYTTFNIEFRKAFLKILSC
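Cells plated overnight at 1500 cells/well, then exposed to library compounds with dopamine controls for 90 minutes at 37 degrees C. DiscoveRx reagent added for 30–60 minutes at room temperature; luminescence read, quantitative HTS format.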
D1 ag: human D1 receptor agonism. AID 504660. HEK293 T-REx D1 cells, calcium flux, agonist mode. hit rate 1% among 360,000. P21728. activation, % at 2 µM; in the data active = activation above about 30%; also: 0% is about no effect
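Tetracycline-induced HEK293 TREx D1 cells, force-coupled to calcium signalling, were dye-loaded with a no-wash calcium kit. Compound was pin-added after a 10 s baseline. Fluorescence was read kinetically at 1 cycle/s for 180 s, with calcium rises flagged as agonism.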
DRD3 agonist: activates the human D3 dopamine receptor | P35462 | D3R DiscoveRx beta-arrestin cells, luminescence, 90 min | hit rate 0.58% among 410,000 | max activation, % | AID 652048; in the data active = max activation above about 30%; also: 0% is about no effect
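Cells at 1500/well, incubated overnight, then treated with pinned compounds (dopamine as control) for 90 min at 37 degrees C. DiscoveRx reagent added for 30 - 60 minutes at room temperature; luminescence read.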
An asterisk follows results filed as active. The list is not random: actives were taken first. Their share in the collection is about 6%.

CCN(CC(=O)Nc1c(F)cccc1F)C(=O)Cc1ccc2c(c1)CCC2 was read as D1 antag -34*, D1 potentiator -2, D3 antag 7, D1 ag 2 and DRD3 agonist -5.
O=C(NNc1ccc([N+](=O)[O-])cc1)c1ccccc1Cl was read as D1 antag -52*, D1 potentiator -4, D3 antag inconclusive, D1 ag 9 and DRD3 agonist -8.
NCCC(=O)[N-][C@@H](Cc1cnc[nH]1)C(=O)O.[Zn] was read as DRD3 agonist 10.
For CCC(C(=O)Nc1cccc(C#N)c1)n1nc(-c2ccccc2)ccc1=O (configuration not stated) the results were D1 antag 8, D1 potentiator 0, D1 ag 1 and DRD3 agonist 5.
For CN(C1=C(NC(=O)c2ccc(Cl)cc2)C(=O)c2ccccc2C1=O)c1ccccc1 the results were D1 antag -5, D1 potentiator 15, D3 antag -52*, D1 ag 6 and DRD3 agonist -21.
For CC1CC(C)CN(C(=O)C2CC(=O)N(c3ccc4c(c3)OCCO4)C2)C1 (configuration not stated) the results were D1 antag 4, D1 potentiator 0, D3 antag 6, D1 ag 1 and DRD3 agonist 23.
Screening CCCc1ccc(S(=O)(=O)N2CCC(c3nnc(-c4cccc(C)c4)o3)CC2)cc1 returned D1 antag -1, D1 potentiator 2, D1 ag 1 and DRD3 agonist -10.
Screening COc1ccc(S(N)(=O)=O)cc1C(=O)OCCCOc1ccc(F)cc1 returned D1 antag -34*, D1 potentiator 3, D3 antag -20, D1 ag 11 and DRD3 agonist 6.
For CCC12CN3CC(CC)(CN(C1)C3c1cc(Br)ccc1OC)C2=O (configuration not stated) the results were D1 antag 11, D1 potentiator -3, D1 ag -1 and DRD3 agonist 6.
`COc1cccc(NC(=O)CSc2nnc(NC(=O)NC3CCCCC3)s2)c1` gave D1 potentiator -2, D1 ag -1 and DRD3 agonist 3.
For O=C(CCc1nc(-c2ccccc2Cl)no1)NCc1ccco1 the results were D1 antag -3, D1 potentiator 3, D3 antag -5, D1 ag 0 and DRD3 agonist 10.
Screening Cc1cc(C)n(CCc2nc3c4ccccc4nc(N4CCN(c5ccccc5F)CC4)n3n2)n1 returned D1 antag -3, D1 potentiator 1, D1 ag 2 and DRD3 agonist -4.
CCOC(=O)/C=C/[C@H]1CCc2cccc(C)c2O1 was read as D1 potentiator 2, D3 antag -63*, D1 ag -2 and DRD3 agonist 5.
For CC(C)(CO)Nc1nc(Cl)nc(NC2CCCCC2)n1 the results were D1 antag -3, D1 potentiator 0, D3 antag -21, D1 ag 1 and DRD3 agonist 34*.
`CC1=C(C(=O)N2CCN(c3cccc(C)c3C)CC2)C2(CCCCC2)OC1=O` gave D1 antag 22, D1 potentiator -1, D1 ag 2 and DRD3 agonist -17.
`O=C(NC(=S)N(Cc1ccccc1)Cc1ccccc1)c1ccccc1F` gave D1 antag -18, D1 potentiator -5, D3 antag -69*, D1 ag 3 and DRD3 agonist -2.
For Cc1cccc(N2C(N)=C(C#N)C(C#N)(C#N)C2c2ccccc2)c1 (configuration not stated) the results were D1 antag 10, D1 potentiator 4, D3 antag 24, D1 ag -1 and DRD3 agonist 7.
`O=C(Nc1nnc(-c2ccco2)o1)c1ccc(Cl)s1` gave D1 antag -10, D1 potentiator -7, D3 antag 8, D1 ag 1 and DRD3 agonist -3.
CCc1c(C)sc2c1CCN(C(=O)Nc1ccc(F)c(Cl)c1)C2c1ccc(F)cc1 (configuration not stated) was read as D1 antag -11, D1 potentiator -1, D1 ag 7 and DRD3 agonist 0.
CSc1nc(Nc2ccc(C)cc2)c(C#N)c(-c2ccccc2)n1 was read as D1 antag -2, D1 potentiator 1, D1 ag -1 and DRD3 agonist -8.
Screening CCN(CC)CCn1c(NCc2nc3ccccc3n2Cc2ccccc2)nc2ccccc21 returned D1 antag 23, D1 potentiator -3, D3 antag -55*, D1 ag 8 and DRD3 agonist -34.
Screening O=C(COc1ccc2c(-c3ccccc3)cc(=O)oc2c1)Nc1cccnc1 returned D1 antag -33*, D1 potentiator -10, D3 antag 15, D1 ag 20 and DRD3 agonist 5.
For CCCCCOc1ccc(C(=O)NCC2(c3ccccc3)CCOCC2)cc1 the results were D1 antag -12, D1 potentiator -7, D3 antag 4, D1 ag 25 and DRD3 agonist -9.
Screening O=C(O)c1cccc(Nc2ccc([N+](=O)[O-])c3nonc23)c1 returned D1 antag -7, D1 potentiator -2, D3 antag -57*, D1 ag 4 and DRD3 agonist -14.
`CC(C)N(Cc1ccccc1)C(=O)c1nc(-c2ccc(Cl)cc2)n2c1CCCCC2` gave D1 antag -3, D1 potentiator 3, D1 ag -1 and DRD3 agonist -24.
Screening COc1ccc(-c2cc(C(F)(F)F)c3c(n2)sc2c(O)cc(=O)[nH]c23)c(OC)c1 returned D1 antag -15, D1 potentiator -2, D3 antag 11, D1 ag 42* and DRD3 agonist -4.
For O=C(NCCc1ccccc1)c1ccccc1F the results were D1 antag -36*, D1 potentiator -6, D3 antag 3, D1 ag 4 and DRD3 agonist 3.
Screening CN(C)CCCN(C(=O)CCc1ccccc1)c1nc2c(F)cccc2s1 returned D1 antag 3, D1 potentiator -13, D3 antag 0, D1 ag 35* and DRD3 agonist -21.
Screening O=C(Cn1c(=O)n(-c2ccccc2Cl)c(=O)c2sc3ccccc3c21)N1CCCC1 returned D1 antag 2, D1 potentiator -1, D1 ag -1 and DRD3 agonist 2.
`CC(=O)C1=C(O)CCCC1=NCc1nc2ccccc2[nH]1` gave D1 antag -34*, D1 potentiator -7, D3 antag -8, D1 ag 7 and DRD3 agonist -3.
`Cc1ccc2c(=O)c(C(=O)c3ccccc3)cn(CC(=O)Nc3ccc4c(c3)OCCO4)c2n1` gave D1 antag -6, D1 potentiator 0, D1 ag 3 and DRD3 agonist 4.

High-throughput results: PubChem, National Center for Advancing Translational Sciences (NCATS)
